The results in this text go back to PubChem BioAssay.

The subject of test [1] is Human papillomavirus type 1a protein E7 (residues 44-93). Description: HPV1a E7 fragment binders on microarrays, primary screen, biochemical, small-molecule microarray, residues 44-93, 635 nm fluorescence (AID 1108).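 Note: E7 fragment applied at 1 µg/mL in TBST for 1 h at 4 C; score combines spot fluorescence with its signal to noise ratio.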 Particulars: small-molecule microarray binding, fluorescence 635 nm; higher = more signal.
A short description of test [2]: modulators of HCV replicon luciferase signal, primary screen, HCV replication inhibitor project, Huh7 cells, luciferase reporter (AID 1109).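 Note: huh7 hepatoma cells harbouring a luciferase neomycin HCV replicon reporter; luciferase luminescence as measure of HCV replicon replication; test concentration not given here.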 Conditions: 48 h, higher = more signal. (In antiviral work, replicon cells carry a viral genome segment that copies itself.)
In test [3] the target is Left-right determination factor 2 (Homo sapiens) (UniProt O00292). Description: LEFTY2 binders on small-molecule microarrays, primary screen, biochemical, small-molecule microarray, 635 nm fluorescence scan (AID 1110). Particulars: LEFTY2 binding, higher = more signal.
In test [4] the target is Calmodulin-1 (Homo sapiens) (UniProt P0DP23). Description: CALM1 binders on microarrays, EGTA buffer, profiling panel, biochemical, small-molecule microarray, Cy5-labelled CALM1 (AID 1111).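 Note: labelled calmodulin applied in Tris saline Tween buffer holding calcium plus EGTA and DTT.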 Conditions: Cy5-CALM1 binding fluorescence, higher = more signal.
The target is the same in test [5]. Description: calcium-bound CALM1 binders on microarrays, profiling panel, artefact control for SMM control-protein annotation, biochemical, small-molecule microarray, Cy5-labelled CALM1, plus calcium (AID 1112).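 Note: score merges spot fluorescence with signal to noise from triplicate slides.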 Conditions: Cy5-CALM1 binding fluorescence, higher = more signal.
The nature of test [6]: small-molecule microarray binders of probe aWnt5a, primary screen, biochemical, biotinylated probe, 635/667 nm fluorescence (AID 1113).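 Note: score merges 667 nm fluorescence intensity with signal-to-noise per printed feature.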 Particulars: higher = more signal.
A short description of test [7]: small-molecule microarray binders of probe aShh, primary screen, biochemical, biotinylated probe, 635/667 nm fluorescence (AID 1114).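 Note: probe is biotin-labelled aShh protein from a stem cell growth factor screen; measures binding of labelled protein to compounds printed on the slide; score merges feature fluorescence at 667 nm with signal-to-noise.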 Conditions: higher = more signal.
Test [8] is described as follows: small-molecule microarray binders of probe aNog, primary screen, biochemical, biotinylated probe, 635/667 nm fluorescence (AID 1115).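 Note: probe is biotinylated aNog protein used at 0.15 µg/mL for 1 h at 4 C; z-score combines 667 nm fluorescence of each spot with its signal to noise.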 Conditions: higher = more signal.
Test [9] deals with Torsin-1A-interacting protein 1 (Homo sapiens) (UniProt Q5JTV8). Description: LAP1 binders from COS7 cell lysate, primary screen, small-molecule microarray, 635/667 nm fluorescence (AID 1116). Conditions: COS7-hLAP1 lysate binding, 635 nm fluorescence, higher = more signal.
The target of test [10] is Alpha-bungarotoxin (Bungarus multicinctus) (UniProt P60615). Description: alpha-bungarotoxin binders on microarray, profiling panel, artefact control for SMM control protein annotation, biochemical, small-molecule microarray, Alexa647 label, 635/667 nm fluorescence (AID 1117). Conditions: alpha-BTX-A647 binding fluorescence, higher = more signal.
Test [11] deals with Albumin (Bos taurus) (UniProt P02769). Description: bovine serum albumin binders on microarray, profiling panel, artefact control for SMM control protein annotation, biochemical, small-molecule microarray, Alexa647 label, 635/667 nm fluorescence (AID 1118).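 Note: score merges 667 nm emission intensity and signal-to-noise per printed compound spot.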 Conditions: BSA-A647 binding, fluorescence 635 nm, higher = more signal.
A short description of test [12]: small-molecule microarray binders of probe aXIP, primary screen, biochemical, NeuroSMM set, 635/667 nm fluorescence (AID 1119).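 Note: probe is the protein aXip251-270 applied at 1 µg/mL to compound-printed slides; binding of probe to printed compounds measured as 667 nm fluorescence plus signal to noise.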 Conditions: higher = more signal, called active from +8 up or from −8 down.
Test [13] can be described thus: small-molecule binders of probe aNOTCH3, primary screen, biochemical, small-molecule microarray, 635/667 nm fluorescence (AID 1120).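 Note: probe is a biotin-tagged antibody raised against NOTCH3 rather than NOTCH3 protein; score merges spot fluorescence near 667 nm with spot signal to noise.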 Particulars: higher = more signal.
Test [14] in a line: small-molecule binders of probe aNOTCH2, primary screen, biochemical, small-molecule microarray, 635/667 nm fluorescence (AID 1121).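 Note: score merges feature fluorescence read at 667 nm with its signal to noise.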 Conditions: higher = more signal.
The target of test [15] is Carbonic anhydrase 2 (Homo sapiens) (UniProt P00918). Description: CAII small-molecule binders, profiling panel, biochemical, small-molecule microarray, Alexa647-labelled CAII (AID 1122). Conditions: CAII-A647 binding fluorescence, higher = more signal.
Test [16] in a line: COS7 lysate on small-molecule microarray, probe aHis, 635 nm (AID 1123).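 Note: z-score combines 667nm fluorescence intensity with signal-to-noise per printed compound spot.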 Particulars: COS7 cell lysate, fluorescence, higher = more signal.
The nature of test [17]: compound binding in COS7 lysate, probe aLAP1, primary screen, cell lysate, small-molecule microarray (AID 1124).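 Note: lysate comes from COS7 cells expressing LAP1 and is applied at 0.3 µg/mL; score merges spot fluorescence near 667 nm with signal-to-noise over triplicate slides.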 Conditions: probe aLAP1, fluorescence, higher = more signal.
Test [18] concerns Sam68 (KHDRBS1). Description: Sam68 small-molecule binders, primary screen, biochemical, small-molecule microarray, 635 nm fluorescence (AID 1125).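 Note: score merges 667 nm channel intensity with signal to noise over triplicate slides.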 Particulars: small-molecule microarray binding, higher = more signal.
The subject of test [19] is Chordin-like protein 2 (CHRDL2). Description: CHRDL2 small-molecule binders, primary screen, biochemical, small-molecule microarray, 635 nm fluorescence (AID 1126).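 Note: printed compound slides probed with Chrdl2 protein at 4 µg/mL for 1 h at 4 C; score merges 667 nm emission intensity with signal to noise over three replicate slides.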 Particulars: small-molecule microarray binding, fluorescence 635 nm; higher = more signal.
Test [20] concerns the target Concanavalin-A (Canavalia ensiformis) (UniProt P02866). Description: ConA small-molecule binders, primary screen, artefact control for SMM control protein annotation, biochemical, small-molecule microarray, Alexa647 label, 635 nm (AID 1127).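 Note: z combines 667 nm emission intensity with signal-to-noise across three replicate slides.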 Conditions: ConA-A647 binding fluorescence, higher = more signal.

Active and inactive are the calls of the source.

Sequence of Alpha-bungarotoxin (Bungarus multicinctus) (P60615 whole entry, looked up): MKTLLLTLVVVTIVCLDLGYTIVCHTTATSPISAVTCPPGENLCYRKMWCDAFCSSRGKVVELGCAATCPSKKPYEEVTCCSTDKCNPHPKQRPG
Sequence of Concanavalin-A (Canavalia ensiformis) (P02866 whole entry, looked up): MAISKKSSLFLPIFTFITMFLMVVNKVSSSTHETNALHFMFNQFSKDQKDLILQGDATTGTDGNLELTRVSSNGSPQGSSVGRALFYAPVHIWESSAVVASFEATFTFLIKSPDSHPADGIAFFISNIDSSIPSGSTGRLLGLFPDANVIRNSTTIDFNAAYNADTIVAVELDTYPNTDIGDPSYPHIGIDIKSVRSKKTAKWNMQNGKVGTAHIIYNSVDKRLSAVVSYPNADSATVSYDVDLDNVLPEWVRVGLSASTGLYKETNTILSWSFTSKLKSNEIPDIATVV
Sequence of Torsin-1A-interacting protein 1 (Homo sapiens) (Q5JTV8 whole entry, looked up): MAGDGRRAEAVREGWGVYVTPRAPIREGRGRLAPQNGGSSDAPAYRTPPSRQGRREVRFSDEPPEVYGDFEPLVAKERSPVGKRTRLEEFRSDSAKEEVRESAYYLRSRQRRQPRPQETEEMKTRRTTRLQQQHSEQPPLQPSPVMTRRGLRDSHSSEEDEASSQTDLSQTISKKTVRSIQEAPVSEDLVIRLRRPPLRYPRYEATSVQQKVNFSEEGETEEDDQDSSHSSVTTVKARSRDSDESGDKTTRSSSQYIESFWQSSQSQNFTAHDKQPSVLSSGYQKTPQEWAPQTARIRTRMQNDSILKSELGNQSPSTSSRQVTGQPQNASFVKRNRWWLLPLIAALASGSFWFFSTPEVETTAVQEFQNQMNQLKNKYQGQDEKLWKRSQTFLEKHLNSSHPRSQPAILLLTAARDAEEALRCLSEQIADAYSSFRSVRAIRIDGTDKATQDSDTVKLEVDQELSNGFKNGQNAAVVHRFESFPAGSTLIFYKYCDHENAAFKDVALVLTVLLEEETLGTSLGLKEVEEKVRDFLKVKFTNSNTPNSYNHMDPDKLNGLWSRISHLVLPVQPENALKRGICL
Sequence of Left-right determination factor 2 (Homo sapiens) (O00292 whole entry, looked up): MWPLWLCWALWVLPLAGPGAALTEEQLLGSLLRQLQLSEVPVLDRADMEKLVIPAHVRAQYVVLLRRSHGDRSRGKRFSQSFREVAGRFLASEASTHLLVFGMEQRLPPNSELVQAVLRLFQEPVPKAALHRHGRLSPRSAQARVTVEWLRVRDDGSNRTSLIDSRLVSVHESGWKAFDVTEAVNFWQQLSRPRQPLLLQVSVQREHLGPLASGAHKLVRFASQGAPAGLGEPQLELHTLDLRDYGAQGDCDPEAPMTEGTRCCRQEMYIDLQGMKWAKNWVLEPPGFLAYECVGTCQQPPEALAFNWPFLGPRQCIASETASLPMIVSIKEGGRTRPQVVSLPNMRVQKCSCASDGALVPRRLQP
Sequence of Albumin (Bos taurus) (P02769 whole entry, looked up): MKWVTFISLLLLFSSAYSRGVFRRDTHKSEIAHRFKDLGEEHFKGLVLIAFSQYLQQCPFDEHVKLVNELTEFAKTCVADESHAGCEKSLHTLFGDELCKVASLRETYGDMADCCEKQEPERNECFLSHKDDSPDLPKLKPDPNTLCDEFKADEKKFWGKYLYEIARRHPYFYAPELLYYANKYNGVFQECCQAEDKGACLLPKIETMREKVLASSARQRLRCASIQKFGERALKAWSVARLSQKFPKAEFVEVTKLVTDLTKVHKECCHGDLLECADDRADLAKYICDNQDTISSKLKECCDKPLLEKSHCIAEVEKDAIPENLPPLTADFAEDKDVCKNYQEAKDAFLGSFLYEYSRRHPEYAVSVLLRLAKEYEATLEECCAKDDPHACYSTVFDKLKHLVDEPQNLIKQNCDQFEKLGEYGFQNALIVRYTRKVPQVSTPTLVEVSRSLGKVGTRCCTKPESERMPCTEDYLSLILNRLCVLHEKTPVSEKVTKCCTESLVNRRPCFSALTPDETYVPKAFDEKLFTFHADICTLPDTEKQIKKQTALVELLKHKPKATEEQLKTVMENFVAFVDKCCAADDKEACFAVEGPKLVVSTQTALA

As to `CCCCCCCCCCC(O)C1C=CC2C(=O)N(c3ccccc3)C(=O)C2N1Nc1ccccc1F` (stereo not given), the composite z-score in test [1] was 0.648; in test [3], -0.24; in test [4] it was 1.03; in [5], 1.07; in [6] it was -0.0715; in test [7], 0.246. In addition, the composite z-score is 0.238 in test [8]; 0.0092 in test [9]; 0.533 in test [10]; 0.524 in [11]; -0.0242 in [13]; -0.171 in test [14]. The composite z-score in [15] was 0.208; in test [16], 1.5; in test [17], 0.344; in test [18], 0.233; in [19], -1.13; in [20] it was 0.17. This compound showed a z-score in test [2] of -0.211. For the same compound, in test [12], the composite Z-score was -0.105 (inactive).

For `C[C@]1(C(=O)O)c2ccccc2C(=O)N(Cc2ccc(OC(F)(F)F)cc2)[C@H]1c1ccc(CO)cc1`, the composite z-score is -0.829 in [1]; -0.618 in test [3]; 1.03 in test [4]; 0.714 in test [5]; -0.129 in [6]; 0.147 in [7]. The composite z-score in [8] was 0.265; in [9] it was 0.703; in test [10], 1.56; in test [11] it was 0.12; in test [13], -0.104; in test [14], 0.109. In addition, the composite z-score was 0.73 in test [15]; 1.61 in test [16]; 0.902 in test [17]; -0.0536 in test [18]; -0.758 in test [19]; -0.783 in [20]. Further, the z-score in test [2] was -0.102. The composite Z-score in test [12] was 0.219 (inactive).

Turning to `O=C1C2C=CC(C(O)C=Cc3ccc([N+](=O)[O-])cc3)N(Nc3ccccc3)C2C(=O)N1c1ccccc1` (stereo not given), the composite z-score is 1.36 in test [1]; 0.0857 in test [3]; 1.37 in test [4]; -0.0507 in test [5]; 0.0037 in [6]; -0.0866 in test [7]. Moreover, the composite z-score in test [8] was -0.397; in [9], 0.568; in [10] it was 0.742; in [11], 0.859; in [13] it was 0.346; in [14] it was 0.0167. Moreover, the composite z-score in test [15] was 0.713; in test [16], 2.05; in test [17], 0.276; in [18], 1.24; in [19], -0.0982; in [20], 1.1. In [2], this compound came in with a z-score of -0.486. For the same compound, in test [12], the composite Z-score was 0.075 (inactive).

Turning to `COC(=O)c1c2oc(c1C(=O)OC)C(=O)N1CCC[C@H]1Cn1nncc1CN(Cc1ccccc1)C(=O)N[C@H](CO)CC2`, the composite z-score is 0.289 in test [1]; 0.239 in [3]; 0.724 in test [4]; 0.169 in test [5]; -0.0738 in test [6]; -0.221 in test [7]. The composite z-score in test [8] is -0.296; in test [9], -0.285; in test [10] it was -0.524; in test [11] it was 0.333; in test [13], -0.134; in [14] it was -0.164. The composite z-score in test [15] is 0.75; in test [16], 0.214; in test [17] it was 0.832; in test [18] it was 0.626; in test [19] it was -0.581; in [20] it was 0.125. The same compound registered a z-score in test [2] of 0.253. For the same compound, in [12], the composite Z-score was 0.316 (inactive).

Consider `COC(=O)[C@@]1(Cc2ccccc2CN=[N+]=[N-])N=C(c2ccc(OCCCO)cc2)O[C@H]1c1ccccc1`, for which the composite z-score in test [1] is 0.155; in test [3] it was -0.59; in test [4], -0.426; in test [5], 0.161; in test [6], 0.0101; in test [7] it was -0.0375. For the same compound, the composite z-score is 1.48 in [8]; 1.42 in test [9]; 0.779 in test [10]; 0.0186 in test [11]; 0.177 in test [13]; 0.0919 in test [14]. In addition, the composite z-score in test [15] worked out at 0.645; in test [16], 2.52; in test [17] it was 0.717; in [18], 0.711; in test [19], 0.4; in [20] it was 0.686. In addition, the z-score in test [2] is -3.09. The composite Z-score in test [12] is 0.951 (inactive).

In the case of `C[C@]1(C(=O)NCCN2CCOCC2)c2ccccc2C(=O)N(Cc2cc(F)cc(C(F)(F)F)c2)[C@H]1c1ccc(CO)cc1`, the composite z-score in [1] was 1.38; in test [3] it was -1.37; in test [4], -0.17; in test [5], -1.02; in test [6] it was -0.148; in test [7], -0.0222. Also, the composite z-score is -0.41 in test [8]; 1.88 in [9]; 2.4 in [10]; 0.0744 in test [11]; -0.159 in test [13]; -0.0928 in test [14]. Moreover, the composite z-score is 0.773 in test [15]; 2.18 in test [16]; 0.535 in [17]; 0.692 in test [18]; -0.841 in [19]; 0.828 in test [20]. Further, the z-score in test [2] was -1.06. The composite Z-score in [12] is 0.0652 (inactive).

As for `COc1ccc(C#Cc2ccc3c(c2)[C@]2(C(=O)N3)[C@H](C(=O)Nc3nc4ccccc4s3)[C@H]3C(=O)O[C@H](c4ccccc4)[C@H](c4ccccc4)N3[C@@H]2c2ccccc2OCCO)cc1`, the composite z-score in [1] is 1.18; in [3], 0.282; in test [4] it was 1.55; in [5] it was 0.436; in test [6], -0.0685; in [7], -0.282. Further, the composite z-score in test [8] was -0.273; in test [9], 0.471; in test [10] it was 1.02; in [11], 0.656; in test [13], 0.0942; in test [14], -0.149. The composite z-score in test [15] is 0.564; in test [16] it was 1.46; in [17] it was 0.476; in test [18], 1.25; in test [19], -0.0198; in test [20], 1.13. The compound further displayed a z-score in test [2] of -1.67. Besides, the composite Z-score in test [12] was 0.0221 (inactive).

`C=C(/C(=C/C[C@H](OC(=O)c1ccncc1)c1cccc(OCCO)c1)c1cnc2ccccc2c1)C(C)C`: the composite z-score in [1] is 0.589; in [3], 0.67; in test [4], 0.127; in test [5], -0.412; in [6], -0.0236; in test [7], -0.0011. Besides, the composite z-score in test [8] was 0.0215; in [9], 2.85; in test [10], 3.56; in test [11] it was -0.134; in test [13], 0.0306; in test [14] it was -0.0264. The composite z-score in test [15] is 0.942; in test [16] it was 0.301; in test [17], 1.04; in test [18], 1.23; in [19], 1.33; in [20], 0.898. The compound further had a z-score in test [2] of -4.47. Besides, the composite Z-score in test [12] is -1.19 (inactive).

As for `C=C(COC)/C(=C/C[C@H](OC(C)=O)c1cccc(OCCO)c1)c1cnc2ccccc2c1`, the composite z-score in test [1] was 1.4; in [3], 0.536; in test [4] it was -0.0062; in test [5] it was -0.892; in [6], -0.0512; in test [7], -0.147. Also, the composite z-score in [8] was 0.353; in test [9] it was 0.416; in [10], 2.04; in test [11], 0.497; in [13], 0.0556; in test [14] it was -0.0817. Moreover, the composite z-score is 0.917 in test [15]; 0.109 in [16]; 0.267 in [17]; 1.24 in test [18]; 1.35 in test [19]; 1.05 in test [20]. In addition, in [2], the z-score was -1.7. Moreover, the composite Z-score in [12] was 0.0575 (inactive).
